# Experimental data as given in the supplement of paper PMC8728848.
# Many of the other results were omitted from the sample, so the strongest signals are more common in it than they were.
# B1: MpAFP NterminalRI GFP (Marinomonas primoryensis) (protein)
# chain: MSDNQFPFATLGNAIGFITKLDGSVTVQSIDGQERVLKLGDPIFFGETVLTGGSGSVTIAFVDGTDVVIGGDSIVEMTDEIYNTGDNEDLVADSSSEIDALQNAILAGDDPTLIQDAPAAGNTLADQQRVDVSIERNDNSAQAGFGVDTQSSLPTYGYDTDNGNGGQATEREYSAPSLSRTLNQSPLLEHHHHHH
# Assays:
# Assay in all cases: glycan array binding signal (z-score within array); higher = stronger binding
# Conditions in all cases: glycan notation: IUPAC condensed, linker removed
# [1] = target: Fuc(a1-2)Gal(b1-3)GalNAc(a1-3)[Fuc(a1-2)]Gal(b1-4)GlcNAc
# In short: (§1)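 Glycan array data were curated from 3228 arrays in the Consortium for Functional Glycomics database and kept only where the protein sequence was available. Glycan names were converted to IUPAC-condensed notation, and columns mapping to the same glycan were averaged. The binding signal is a within-array Z-score, averaged across arrays of the same protein sequence at different concentrations or buffers and across linkers. Negative Z-scores can be read as non-binding.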
# [2] = target: Fuc(a1-2)Gal(b1-3)GlcNAc(b1-3)[Gal(b1-4)GlcNAc(b1-6)]Gal(b1-4)Glc
# In short: as §1
# [3] = target: Fuc(a1-2)Gal(b1-4)GlcNAc(b1-6)GalNAc
# In short: as §1
# [4] = target: Fuc(a1-2)Gal3S(b1-4)GlcNAc
# In short: as §1
# [5] = target: Fuc(a1-2)[Gal(a1-3)]Gal
# In short: as §1
# [6] = target: Fuc(a1-2)[GalNAc(a1-3)]Gal(b1-3)GlcNAc
# In short: as §1
# [7] = target: Fuc(a1-4)GlcNAc
# In short: as §1
# [8] = target: Gal(a1-3)Gal(b1-3)GlcNAc(b1-6)GalNAc
# In short: as §1
# [9] = target: Gal(a1-3)Gal(b1-4)GlcNAc(b1-2)Man(a1-3)[Gal(a1-3)Gal(b1-4)GlcNAc(b1-2)Man(a1-6)]Man(b1-4)GlcNAc(b1-4)GlcNAc
# In short: as §1
# [10] = target: Gal(b1-3)GalNAc
# In short: as §1
# [11] = target: Gal(b1-3)GalNAc(a1-3)[Fuc(a1-2)]Gal(b1-4)Glc
# In short: as §1
# [12] = target: Gal(b1-3)GlcNAc(b1-2)Man(a1-3)[Gal(b1-3)GlcNAc(b1-2)Man(a1-6)]Man(b1-4)GlcNAc(b1-4)GlcNAc
# In short: as §1
# [13] = target: Gal(b1-3)GlcNAc(b1-2)[Gal(b1-3)GlcNAc(b1-6)]Man(a1-6)[Gal(b1-3)GlcNAc(b1-2)Man(a1-3)]Man(b1-4)GlcNAc(b1-4)GlcNAc
# In short: as §1
# [14] = target: Gal(b1-3)GlcNAc(b1-3)Gal(b1-3)GlcNAc
# In short: as §1
# [15] = target: Gal(b1-3)[GlcNAc(b1-6)]GalNAc
# In short: as §1
# [16] = target: Gal(b1-3)[Neu5Ac(a2-6)]GlcNAc(b1-4)Gal(b1-4)Glc
# In short: as §1
# [17] = target: Gal(b1-4)GlcNAc(b1-3)Gal(b1-3)GalNAc
# In short: as §1
# [18] = target: Gal(b1-4)GlcNAc(b1-3)Gal(b1-4)GlcNAc(b1-2)[Gal(b1-4)GlcNAc(b1-3)Gal(b1-4)GlcNAc(b1-6)]Man(a1-6)[Gal(b1-4)GlcNAc(b1-3)Gal(b1-4)GlcNAc(b1-2)Man(a1-3)]Man(b1-4)GlcNAc(b1-4)[Fuc(a1-6)]GlcNAc
# In short: as §1
# [19] = target: Gal(b1-4)GlcNAc(b1-3)Gal(b1-4)GlcNAc(b1-3)Gal(b1-4)GlcNAc(b1-2)Man(a1-3)[Gal(b1-4)GlcNAc(b1-3)Gal(b1-4)GlcNAc(b1-3)Gal(b1-4)GlcNAc(b1-2)Man(a1-6)]Man(b1-4)GlcNAc(b1-4)[Fuc(a1-6)]GlcNAc
# In short: as §1
# [20] = target: Gal(b1-4)GlcNAc(b1-3)Gal(b1-4)GlcNAc(b1-3)Gal(b1-4)GlcNAc(b1-2)[Gal(b1-4)GlcNAc(b1-3)Gal(b1-4)GlcNAc(b1-3)Gal(b1-4)GlcNAc(b1-6)]Man(a1-6)[Gal(b1-4)GlcNAc(b1-3)Gal(b1-4)GlcNAc(b1-3)Gal(b1-4)GlcNAc(b1-2)Man(a1-3)]Man(b1-4)GlcNAc(b1-4)[Fuc(a1-6)]GlcNAc
# In short: as §1
# [21] = target: Gal(b1-4)GlcNAc(b1-3)[Fuc(a1-3)GlcNAc(b1-6)]Gal(b1-4)Glc
# In short: as §1
# [22] = target: Gal(b1-4)GlcNAc(b1-6)GalNAc
# In short: as §1
# [23] = target: Gal(b1-4)GlcNAc(b1-6)[Gal(b1-3)]GalNAc
# In short: as §1
# [24] = target: GalNAc(b1-3)Gal(a1-4)Gal(b1-4)GlcNAc(b1-3)Gal(b1-4)Glc
# In short: as §1
# [25] = target: GalNAc(b1-3)GalNAc
# In short: as §1
# [26] = target: GalNAc3S(b1-4)[Fuc(a1-3)]GlcNAc
# In short: as §1
# [27] = target: Glc(a1-6)Glc(a1-6)Glc(a1-6)Glc
# In short: as §1
# [28] = target: Glc(b1-4)Glc
# In short: as §1
# [29] = target: GlcA(b1-6)Gal
# In short: as §1
# [30] = target: GlcNAc(b1-3)Gal(b1-4)GlcNAc(b1-2)[GlcNAc(b1-3)Gal(b1-4)GlcNAc(b1-6)]Man(a1-6)[GlcNAc(b1-3)Gal(b1-4)GlcNAc(b1-2)Man(a1-3)]Man(b1-4)GlcNAc(b1-4)GlcNAc
# In short: as §1
# [31] = target: GlcNAc(b1-3)Gal(b1-4)GlcNAc(b1-3)Gal(b1-4)GlcNAc(b1-3)Gal(b1-4)GlcNAc(b1-2)Man(a1-3)[GlcNAc(b1-3)Gal(b1-4)GlcNAc(b1-3)Gal(b1-4)GlcNAc(b1-3)Gal(b1-4)GlcNAc(b1-2)Man(a1-6)]Man(b1-4)GlcNAc(b1-4)GlcNAc
# In short: as §1
# [32] = target: GlcNAc(b1-3)Gal(b1-4)GlcNAc(b1-3)Gal(b1-4)GlcNAc(b1-3)Gal(b1-4)GlcNAc(b1-2)[GlcNAc(b1-3)Gal(b1-4)GlcNAc(b1-3)Gal(b1-4)GlcNAc(b1-3)Gal(b1-4)GlcNAc(b1-6)]Man(a1-6)[GlcNAc(b1-3)Gal(b1-4)GlcNAc(b1-3)Gal(b1-4)GlcNAc(b1-3)Gal(b1-4)GlcNAc(b1-2)Man(a1-3)]Man(b1-4)GlcNAc(b1-4)[Fuc(a1-6)]GlcNAc
# In short: as §1
# [33] = target: GlcNAc(b1-3)Gal(b1-4)GlcNAc(b1-3)Gal(b1-4)GlcNAc(b1-3)Gal(b1-4)GlcNAc(b1-3)Gal(b1-4)GlcNAc(b1-2)Man(a1-3)[GlcNAc(b1-3)Gal(b1-4)GlcNAc(b1-3)Gal(b1-4)GlcNAc(b1-3)Gal(b1-4)GlcNAc(b1-3)Gal(b1-4)GlcNAc(b1-2)Man(a1-6)]Man(b1-4)GlcNAc(b1-4)GlcNAc
# In short: as §1
# [34] = target: GlcNAc(b1-3)Gal(b1-4)GlcNAc(b1-3)Gal(b1-4)GlcNAc(b1-3)GalNAc
# In short: as §1
# [35] = target: GlcNAc(b1-3)[GlcNAc(b1-6)]Gal(b1-4)GlcNAc
# In short: as §1
# [36] = target: GlcNAc(b1-4)GlcNAc
# In short: as §1
# [37] = target: Man(a1-2)Man(a1-3)[Man(a1-2)Man(a1-6)]Man
# In short: as §1
# [38] = target: Man(a1-3)[Man(a1-6)]Man(b1-4)GlcNAc(b1-4)[Fuc(a1-6)]GlcNAc
# In short: as §1
# [39] = target: Neu5Ac(a2-3)Gal(b1-3)GalNAc6S
# In short: as §1
# [40] = target: Neu5Ac(a2-3)Gal(b1-3)]Neu5Ac(a2-3)Gal(b1-4)]GlcNAc
# In short: as §1
# [41] = target: Neu5Ac(a2-3)Gal(b1-4)GlcNAc(b1-3)Gal(b1-4)GlcNAc(b1-3)Gal(b1-4)GlcNAc(b1-2)Man(a1-3)[Neu5Ac(a2-3)Gal(b1-4)GlcNAc(b1-3)Gal(b1-4)GlcNAc(b1-3)Gal(b1-4)GlcNAc(b1-2)Man(a1-6)]GalNAc
# In short: as §1
# [42] = target: Neu5Ac(a2-3)Gal(b1-4)GlcNAc(b1-6)[Gal(b1-3)]GalNAc
# In short: as §1
# [43] = target: Neu5Ac(a2-3)Gal(b1-4)[Fuc(a1-3)]GlcNAc6S
# In short: as §1
# [44] = target: Neu5Ac(a2-3)[GalNAc(b1-4)]Gal(b1-4)Glc
# In short: as §1
# [45] = target: Neu5Ac(a2-6)Gal(b1-4)GlcNAc(b1-2)Man(a1-3)[GlcNAc(b1-4)][Neu5Ac(a2-6)Gal(b1-4)GlcNAc(b1-2)Man(a1-6)]Man(b1-4)GlcNAc(b1-4)GlcNAc
# In short: as §1
# [46] = target: Neu5Ac(a2-6)Gal(b1-4)GlcNAc(b1-2)Man(a1-6)Man(b1-4)GlcNAc(b1-4)GlcNAc
# In short: as §1
# [47] = target: Neu5Ac(a2-6)Gal(b1-4)GlcNAc(b1-3)Gal(b1-4)GlcNAc(b1-3)Gal(b1-4)GlcNAc(b1-2)Man(a1-3)[Neu5Ac(a2-6)Gal(b1-4)GlcNAc(b1-3)Gal(b1-4)GlcNAc(b1-3)Gal(b1-4)GlcNAc(b1-2)Man(a1-6)]GalNAc
# In short: as §1
# [48] = target: Neu5Ac(a2-6)Gal(b1-4)GlcNAc(b1-3)Gal(b1-4)GlcNAc(b1-3)[Neu5Ac(a2-6)Gal(b1-4)GlcNAc(b1-3)Gal(b1-4)GlcNAc(b1-6)]GalNAc
# In short: as §1
# [49] = target: Neu5Ac(a2-6)Gal(b1-4)GlcNAc(b1-3)Gal(b1-4)[Fuc(a1-3)]GlcNAc(b1-3)Gal(b1-4)[Fuc(a1-3)]GlcNAc
# In short: as §1
# [50] = target: Neu5Ac(a2-6)GalNAc
# In short: as §1
# [51] = target: Neu5Ac(a2-8)Neu5Ac(a2-3)Gal(b1-4)GlcNAc
# In short: as §1
# [52] = target: Neu5Gc(a2-3)Gal(b1-4)GlcNAc
# In short: as §1
# [53] = target: Neu5Gc(a2-6)GalNAc
# In short: as §1
binder,measurement,setting,value
B1,glycan array binding signal (z-score),[1],-0.525
same,glycan array binding signal (z-score),[2],-0.221
same,glycan array binding signal (z-score),[3],1.68
same,glycan array binding signal (z-score),[4],-0.495
same,glycan array binding signal (z-score),[5],-0.494
same,glycan array binding signal (z-score),[6],-0.215
same,glycan array binding signal (z-score),[7],2.46
same,glycan array binding signal (z-score),[8],-0.446
same,glycan array binding signal (z-score),[9],-0.164
same,glycan array binding signal (z-score),[10],-0.228
same,glycan array binding signal (z-score),[11],-0.422
same,glycan array binding signal (z-score),[12],-0.119
same,glycan array binding signal (z-score),[13],-0.305
same,glycan array binding signal (z-score),[14],-0.424
same,glycan array binding signal (z-score),[15],-0.473
same,glycan array binding signal (z-score),[16],-0.565
same,glycan array binding signal (z-score),[17],-0.412
same,glycan array binding signal (z-score),[18],4.16
same,glycan array binding signal (z-score),[19],0.649
same,glycan array binding signal (z-score),[20],2.76
same,glycan array binding signal (z-score),[21],-0.081
same,glycan array binding signal (z-score),[22],-0.473
same,glycan array binding signal (z-score),[23],0.083
same,glycan array binding signal (z-score),[24],-0.509
same,glycan array binding signal (z-score),[25],-0.576
same,glycan array binding signal (z-score),[26],-0.39
same,glycan array binding signal (z-score),[27],-0.16
same,glycan array binding signal (z-score),[28],0.784
same,glycan array binding signal (z-score),[29],-0.407
same,glycan array binding signal (z-score),[30],6.32
same,glycan array binding signal (z-score),[31],6.83
same,glycan array binding signal (z-score),[32],2.6
same,glycan array binding signal (z-score),[33],0.255
same,glycan array binding signal (z-score),[34],-0.344
same,glycan array binding signal (z-score),[35],-0.441
same,glycan array binding signal (z-score),[36],4.84
same,glycan array binding signal (z-score),[37],2.93
same,glycan array binding signal (z-score),[38],-0.195
same,glycan array binding signal (z-score),[39],-0.078
same,glycan array binding signal (z-score),[40],-0.531
same,glycan array binding signal (z-score),[41],2.98
same,glycan array binding signal (z-score),[42],3.31
same,glycan array binding signal (z-score),[43],-0.574
same,glycan array binding signal (z-score),[44],-0.63
same,glycan array binding signal (z-score),[45],-0.202
same,glycan array binding signal (z-score),[46],-0.385
same,glycan array binding signal (z-score),[47],1.24
same,glycan array binding signal (z-score),[48],-0.027
same,glycan array binding signal (z-score),[49],-0.212
same,glycan array binding signal (z-score),[50],-0.388
same,glycan array binding signal (z-score),[51],-0.655
same,glycan array binding signal (z-score),[52],-0.632
same,glycan array binding signal (z-score),[53],3.75
